Inconclusive results are not listed. A call without a number means that no potency is given here. Unmarked numbers belong to inactive results. Calls of active or inactive are those of the source. Calls follow the shape of the full dose curve.
Test: p53 small molecule agonists, cell-based qHTS assay with rat liver microsomes: qHTS cell viability counter screen (AID 1963580); also: nearly all actives have a fitted effect of over 45% in size
Settings: p53RE-bla HCT-116 + rat microsomes, ATP viability, 16 h; series mostly up to 66 µM
Procedure, shortened: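 Luminescent ATP readout (CellTiter-Glo, 30 min at room temperature) reports viability of p53RE-bla HCT-116 cells after 16 h at 37 C with test compounds under metabolic activation by rat liver microsomes and NADPH at 0.5 mg/mL final each.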
Potency is read from the fitted curve at half-maximal effect.

| Compound | Potency | activity change, negative = cytotoxicity |
| --- | --- | --- |
| CC1(c2ccc(Oc3ccccc3)cc2)OC(=O)N(Nc2ccccc2)C1=O (stereo not drawn) | inactive | – |
| Oc1cc(Cl)cc(Cl)c1 | inactive | – |
| COc1ccc(C(c2ccc(OC)cc2)C(Cl)(Cl)Cl)cc1 | inactive | – |
| CC(C)N(C(=O)COc1nnc(C(F)(F)F)s1)c1ccc(F)cc1 | inactive | – |
| Oc1cccc(Cl)c1 | inactive | – |
| CCOP(=S)(OCC)Oc1ccc(S(C)=O)cc1 (stereo not drawn) | inactive | – |
| O=c1[nH]c2ccccc2o1 | inactive | – |
| CN1C(=S)CN=C(c2ccccc2)c2cc(Cl)ccc21 | inactive | – |
| C=C(C)[C@H]1CN[C@H](C(=O)O)[C@H]1CC(=O)O | inactive | – |
| C[C@@H](N)[C@@H](O)c1ccccc1 | inactive | – |
| CC(C)(Cl)[N+](=O)[O-] | inactive | – |
| CC[C@H](C)[C@H]1O[C@]2(C=C[C@@H]1C)C[C@@H]1C[C@@H](C/C=C(\C)[C@@H](O[C@H]3C[C@H](OC)[C@@H](O[C@H]4C[C@H](OC)[C@@H](O)[C@H](C)O4)[C@H](C)O3)[C@@H](C)/C=C/C=C3\CO[C@@H]4[C@H](O)C(C)=C[C@@H](C(=O)O1)[C@]34O)O2 | inactive | – |
| Cc1ccc2nc3sc(=O)sc3nc2c1 | – | -3.16% [at 13.5 µM] |
| O=[N+]([O-])c1c(Cl)c(Cl)cc(Cl)c1Cl | 36.3 µM (active) | – |
| CCCCCCCCCCCCN(C)C | inactive | – |
| CCCCN(CCCC)C(=S)[S-].CCCCN(CCCC)C(=S)[S-].[Zn+2] | 3.63 µM (active) | – |
| CCN(CC)C(=S)[S-].CCN(CC)C(=S)[S-].[Zn+2] | 1.61 µM (active) | – |
| CS(=O)(=O)c1ccc(C(=O)C2C(=O)CCCC2=O)c(Cl)c1COCC(F)(F)F | inactive | – |
